# Hits are enriched below; roughly 2.1% of the tested compounds scored in any of these assays.
# ARNT-TACC3 inh – disruptors of ARNT/TACC3 protein interaction, primary screen, biochemical, AlphaScreen, single concentration; 390,000 compounds, 0.66% hits; inhibition, % at 9.99 µM; Transforming acidic coiled-coil-containing protein 3 (Homo sapiens), Q9Y6A5; AlphaScreen His-ARNT PAS-B/GST-TACC3 binding, luminescence; TACC3 fragment carries E629A point mutation;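 active = mean inhibition of replicates at least 50% and at least half of replicates each reaching 50%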;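 also: 0% = complete ARNT plus TACC3 wells and 100% = ARNT alone without TACC3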
# SIRT5 inh – SIRT5 desuccinylase inhibitors, primary screen, biochemical, fluorescence imaging, single point, set 5 | Purified SirT5, succinyl-peptide AMC, trypsin-coupled fluorescence | 330,000 compounds, 1.1% hits | NAD-dependent protein deacylase sirtuin-5, mitochondrial (Homo sapiens), Q9NXA8 | inhibition, % at 15 µM; in the data active = inhibition above about 15%
# Target sequence (Q9NXA8 whole entry, looked up): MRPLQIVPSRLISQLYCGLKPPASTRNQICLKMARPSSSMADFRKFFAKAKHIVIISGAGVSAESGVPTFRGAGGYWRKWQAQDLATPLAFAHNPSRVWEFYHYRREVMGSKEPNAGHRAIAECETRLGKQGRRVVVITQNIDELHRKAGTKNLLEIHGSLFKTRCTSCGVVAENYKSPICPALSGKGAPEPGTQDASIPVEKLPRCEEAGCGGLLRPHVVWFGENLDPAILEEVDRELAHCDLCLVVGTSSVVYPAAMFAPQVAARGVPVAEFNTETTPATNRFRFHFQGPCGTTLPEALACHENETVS
# NSD2 inh – NSD2 histone methyltransferase inhibitors, primary screen, biochemical, AlphaScreen, single concentration, set 2. NSD2 peptide methylation, 120 min. inhibition, % at 12.5 µM. 310,000 compounds, 0.54% hits. Histone-lysine N-methyltransferase NSD2 (Homo sapiens), O96028. AID 743445, 2014; in the data active = inhibition above about 50%
# Casp6 inh – human caspase-6 inhibitors, primary screen, biochemical, VEID-R110 fluorescence, single point, set 2. P55212. purified caspase-6, Z-VEID-R110 cleavage fluorescence. inhibition, % at 12.5 µM. 350,000 compounds, 0.53% hits. AID 686996, 2013;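 active = mean inhibition across replicates at least about 35%, with every replicate also reaching that limit, limit read from the data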;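 also: 0% = median of neutral control wells and 100% = no fluorescence left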
# Target sequence (P55212 24-179 limits assumed): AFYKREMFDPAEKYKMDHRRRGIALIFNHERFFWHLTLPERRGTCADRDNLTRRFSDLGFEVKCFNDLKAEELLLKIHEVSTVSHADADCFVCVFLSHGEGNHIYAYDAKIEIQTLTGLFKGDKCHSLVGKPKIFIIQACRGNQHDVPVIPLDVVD
# Target sequence (P55212 194-293 limits assumed): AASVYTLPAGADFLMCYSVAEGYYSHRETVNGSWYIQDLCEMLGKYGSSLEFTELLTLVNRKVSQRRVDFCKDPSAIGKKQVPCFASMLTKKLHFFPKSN
# PfHsp90 yeast 2 – growth inhibition of PfHsp90-expressing yeast, primary screen, antimalarial PfHsp90 inhibitor project, S. cerevisiae, BacTiter-Glo luminescence, single point, set 2; BacTiter-Glo ATP, 48 h; yeast lacking PDR1 and PDR3 efflux regulators; inhibition, % at 9.4 µM; 310,000 compounds, 0.32% hits; AID 504621, 2011;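 active = every replicate shows inhibition above about 80%, whatever the replicate mean, limit read from the data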;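 also: 0% = DMSO neutral controls and 100% = 20 µM radicicol positive controls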
# An asterisk follows results filed as active; . = no result shown; + = active, no number.
SMILES,ARNT-TACC3 inh,SIRT5 inh,NSD2 inh,Casp6 inh,PfHsp90 yeast 2
CN(C)c1nc(N/N=C/c2ccccc2O)nc(Nc2ccc(F)cc2)n1,47*,-2,-2,5,16
N#C[C@@H]1[C@H](c2ccc(C3=CCCCC3)cc2)[C@@H](CO)N1S(=O)(=O)c1ccccc1,1,0,.,41*,.
C(C#CCCCCCCCCC[n+]1ccccc1)#CCCCCCCCCC[n+]1ccccc1,21,.,17,.,121*
Cc1ccc(S(=O)(=O)Cc2ccc(C(=O)O)o2)cc1,-1,-1,40,52*,13
CCCS(=O)(=O)Nc1cccc(-c2nc3cccnc3s2)c1,46*,-4,-4,0,-38
CN1CCN(C(=O)C[C@@H]2CC[C@H]3[C@@H](COc4ccc(NC(=O)C5CC5)cc4C(=O)N3C)O2)CC1,-9,-3,.,1,.
O=C(c1ccc(F)cc1)N1CCOCC1,-3,22*,-1,-1,-10
C[C@@H](O)C#Cc1ccc2c(c1)O[C@H](CN(C)C(=O)C1CCCCC1)[C@@H](C)CN([C@@H](C)CO)S2(=O)=O,12,4,.,0,.
CCN(CC)CCCNc1nc(-c2ccccc2)nc2ccccc12,-3,.,15,.,-7
O=C(O)C(c1ccccc1)N1C(=O)/C(=C\c2ccc(-c3ccc(Br)cc3)o2)SC1=S (stereo unspecified),20,54*,1,71*,4
Cc1nnc(N/N=C/c2c(Cl)cccc2Cl)n1N,8,3,15,4,12
C=CCc1cc(OC)ccc1OCCN1CC(C)OC(C)C1 (stereo unspecified),-4,102*,5,-1,-9
O=C(O)COc1ccccc1/C=C1\SC(=Nc2ccc(F)cc2)N(c2ccc(F)cc2)C1=O,4,4,0,7,17
O=C1c2ccccc2C(=O)C12OC2c1cccc2ccccc12 (stereo unspecified),18,6,101*,33,10
Cc1c([N+](=O)[O-])cc(C(=O)Nc2ccc(NC(=O)c3ccco3)cc2)cc1[N+](=O)[O-],-1,19*,-3,10,1
C[C@H]1CN([C@@H](C)CO)S(=O)(=O)c2ccc(C3=CCCCC3)cc2O[C@@H]1CN(C)S(=O)(=O)c1ccc(F)cc1,-1,33*,.,1,.
O=C(Nc1ccccc1)c1ccccc1OCc1cccc([N+](=O)[O-])c1,-3,-4,12,36*,-3
COC(=O)[C@@]1(CCS(=O)(=O)c2ccccc2)COC(c2ccc(OCCCO)cc2)=N1,-5,2,.,-1,.
COc1cc(NC(=O)c2cccnc2)c(Cl)cc1NC(=O)c1ccc(Cl)cc1,-2,.,0,-1,-23
C[C@H](CO)N1C[C@H](C)[C@H](CN(C)Cc2ccncc2)Oc2ccc(NC(=O)CCN3CCOCC3)cc2C1=O,.,25*,.,0,.
COc1ccc(CCNC(=O)C2CC(=O)N(c3ccc(C)cc3)C2)cc1OC (stereo unspecified),29,-4,-4,0,10
O=S(=O)(NC1CC2CCC1C2)c1ccc2c(c1)OCCO2 (stereo unspecified),-3,.,-11,.,21
Cc1ccc2c(c1C)NC(C(=O)O)C1CC=CC21 (stereo unspecified),-1,.,.,29,-2
Cn1c(SCC(=O)c2cc(Cl)c(Cl)s2)nnc1-c1ccco1,4,4,-4,52*,5
Cc1cc(/C=N/NC(=O)C(O)(c2ccccc2)c2ccccc2)c(C)n1-c1cccc(C(=O)O)c1,-2,11,.,43*,-3
SMILES,ARNT-TACC3 inh,SIRT5 inh,NSD2 inh,Casp6 inh,PfHsp90 yeast 2
COc1ccc(S(=O)(=O)N[C@H]2CC[C@H](CC(=O)NCCc3ccncc3)O[C@H]2CO)cc1,-10,-2,.,0,.
CCOc1ccc(NC(=S)NCc2ccco2)cc1,8,17*,0,0,1
COc1ccc(NC(=O)Nc2ccc3c(c2)C(=O)N([C@@H](C)CO)C[C@H](C)[C@H](CN(C)Cc2ccccc2)OCCCC[C@@H](C)O3)cc1,4,0,.,2,.
C[C@@H]1CN([C@@H](C)CO)C(=O)c2cc(NS(=O)(=O)c3ccc(Cl)cc3)ccc2O[C@@H](C)CCCCO[C@H]1CN(C)C(=O)CCC(F)(F)F,-1,13,.,-3,.
O=C(CCl)NNC(=O)c1c(O)c2ccccc2[nH]c1=O,-1,1,10,0,0
Cn1cc(/C=N/n2cnc3sc4c(c3c2=O)CCCC4)c2ccccc21,-10,.,-4,.,.
CC(=O)Nc1ccc(S(=O)(=O)NCCNS(=O)(=O)c2ccc(NC(C)=O)cc2)cc1,3,-1,-7,2,6
Cc1ccc(S(=O)(=O)N[C@H]2CC[C@H](CC(=O)NCc3ccc(Cl)c(Cl)c3)O[C@H]2CO)cc1,-15,8,.,1,.
CCC(C)(C)NC(=O)CN(C(=O)CNS(=O)(=O)c1ccc(F)cc1)c1ccc2c(c1)OCCO2,33,-1,.,47*,-130
O=c1c2c3c(sc2ncn1/N=C/c1ccc([N+](=O)[O-])o1)CCCC3,-2,3,5,8,105*
CC(C)(C)c1ccc(S(=O)(=O)/N=C2\C=C(NS(=O)(=O)c3ccccc3)C(=O)c3ccccc32)cc1,.,10,108*,50*,-66
O=C1NCC2=C1C(c1ccccc1)Nc1ccccc1N2 (stereo unspecified),+,.,3,.,5
COc1cc(/C=C2\NC(=O)NC2=O)cc(Br)c1OC,0,17*,16,4,-9
C[C@H](CO)N1C[C@H](C)[C@H](CN(C)C(=O)Nc2ccc3c(c2)OCO3)Oc2ncc(C#CCN(C)C)cc2C1=O,-13,-3,.,0,.
CCn1cc(C(=O)OC)c(=O)c2cc(S(=O)(=O)N(C)C3CCCCC3)ccc21,12,27*,1,4,15
COc1cccc2c1C(=O)c1c(O)c3c(c(O)c1C2=O)CC(O)(C(C)=O)CC3OC1CC(N(C)C)C(O)C(C)O1 (stereo unspecified),10,-1,28,-14,98*
O=C(C[C@@H]1C[C@@H]2c3cc(NC(=O)C4CCOCC4)ccc3O[C@@H]2[C@@H](CO)O1)NCc1ccccc1F,4,-3,.,0,.
CCOC(=O)c1c(NC(=O)C[n+]2ccccc2)sc2c1CCCC2,1,-3,17,-4,-3
O=C1CN(S(=O)(=O)c2cccc(F)c2)C[C@@H]2[C@H](c3ccc(-c4ccccc4)cc3)[C@H](CO)N12,.,3,.,0,.
Cc1ccc(-n2nnnc2SCC(=O)NC2CC2)cc1C,.,-3,.,57*,-24
O=C(COC(=O)c1ccc([N+](=O)[O-])o1)Nc1ccc(Br)cc1F,-4,8,3,38*,.
COc1ccc(S(=O)(=O)Nc2ccc3c(c2)C(=O)N([C@@H](C)CO)C[C@@H](C)[C@@H](CN(C)S(=O)(=O)c2ccccc2)OCCCC[C@@H](C)O3)cc1,.,20*,.,1,.
Cc1cc(O)c2c(c1)C(=O)c1cccc(O)c1C2=O,.,.,.,4,.
